In PubChem BioAssay AID1445 (SRMLSC, 2008):
Out of some 220,000 compounds screened, about 910 (0.41%) were called active.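 The calls were made as follows: active = primary inhibition above the hit cutoff, then over 50% inhibition at one or more dose response concentrations (cut at about 23% in these data, passing the limit was not always enough); inconclusive = conflicting primary data, or primary hits not chosen for dose response; inactive = low primary inhibition, or under 50% at every dose.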 The full list was thinned out, with actives kept by preference. Results with a measured potency or affinity are listed apart.

biological target: Aminopeptidase N (Plasmodium falciparum (isolate 3D7)) (UniProt O96935); assay: P. falciparum M1AAP inhibitors, biochemical, fluorogenic H-Leu-NHMec substrate, 1536-well (AID 1445); details: recombinant M1AAP, H-Leu-NHMec fluorogenic kinetic assay; at 30 µM, stronger effect = higher value unless noted;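 also: plate controls were DMSO full reaction for no effect and no enzyme background for full effect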
Sequence (O96935 whole entry, looked up): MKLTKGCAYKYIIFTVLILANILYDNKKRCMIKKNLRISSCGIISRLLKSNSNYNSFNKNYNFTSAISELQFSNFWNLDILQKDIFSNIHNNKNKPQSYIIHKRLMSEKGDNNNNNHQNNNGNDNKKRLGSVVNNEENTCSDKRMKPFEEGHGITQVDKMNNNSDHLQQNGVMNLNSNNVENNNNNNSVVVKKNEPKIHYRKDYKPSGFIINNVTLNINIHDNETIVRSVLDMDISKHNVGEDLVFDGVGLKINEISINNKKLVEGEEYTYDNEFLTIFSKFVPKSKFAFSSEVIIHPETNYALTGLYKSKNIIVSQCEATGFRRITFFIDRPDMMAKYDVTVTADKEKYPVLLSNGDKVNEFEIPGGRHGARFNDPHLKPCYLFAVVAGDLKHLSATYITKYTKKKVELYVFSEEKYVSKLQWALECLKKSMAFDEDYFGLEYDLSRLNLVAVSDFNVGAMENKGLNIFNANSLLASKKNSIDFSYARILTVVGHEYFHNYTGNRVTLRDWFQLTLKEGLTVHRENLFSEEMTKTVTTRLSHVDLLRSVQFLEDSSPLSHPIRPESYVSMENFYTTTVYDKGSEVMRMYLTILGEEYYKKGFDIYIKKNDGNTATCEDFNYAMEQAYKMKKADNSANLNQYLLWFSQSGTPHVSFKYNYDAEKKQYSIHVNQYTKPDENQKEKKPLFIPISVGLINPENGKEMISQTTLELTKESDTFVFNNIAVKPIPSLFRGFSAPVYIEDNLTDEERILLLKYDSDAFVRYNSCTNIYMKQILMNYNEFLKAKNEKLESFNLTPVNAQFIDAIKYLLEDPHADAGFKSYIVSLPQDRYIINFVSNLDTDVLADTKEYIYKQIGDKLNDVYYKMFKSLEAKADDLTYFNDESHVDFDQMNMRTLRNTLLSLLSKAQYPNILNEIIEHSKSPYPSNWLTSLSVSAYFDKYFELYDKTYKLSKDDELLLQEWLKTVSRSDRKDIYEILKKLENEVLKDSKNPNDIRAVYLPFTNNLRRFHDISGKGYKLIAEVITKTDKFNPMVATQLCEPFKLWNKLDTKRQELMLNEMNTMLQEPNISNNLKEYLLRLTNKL

inhibition, inactive:
O=C(Cc1ccccc1)NS(=O)(=O)c1ccc(N=NN2CCOCC2)cc1 12.9%
COc1cccc(NS(=O)(=O)c2ccc(OC)c(OC)c2)c1 8.68%
COc1ccc2c(c1)OC13CCCCC1C2C(C(=O)c1ccccc1)C(=O)N3 (stereo not given) -8.77%
O=C(CSc1ncn[nH]1)Nc1ccccc1-c1ccccc1 -4.4%
COC(=O)c1cc(NC(=S)N2CCN(C(=O)C3CCCO3)CC2)cc(C(=O)OC)c1 (stereo not given) -0.88%
Cc1nnc(SCC(=O)Nc2cccc(C(F)(F)F)c2)[nH]c1=O 3.06%
Cc1[nH][nH]c(=O)c1C(c1ccc(O)c([N+](=O)[O-])c1)c1c(C)[nH][nH]c1=O 14%
Cc1ccc(-c2noc(CN(C(=O)C(c3ccccc3)c3ccccc3)C(C)C)n2)cc1 5.44%
Cc1cc(C)nc(SCC(=O)N/N=C/c2cccn2-c2ccc(O)cc2)n1 8.99%
COc1ccc(OC)c(/C=C2\SC(=S)N(Cc3cccnc3)C2=O)c1 -5.9%
CSc1ccc(S(=O)(=O)NC(C)c2ccccc2)cc1 (stereo not given) -2.61%
Cc1cccc(NC(=O)CN2C(=O)S/C(=C\c3ccc(-c4cccc(C(=O)O)c4C)o3)C2=O)c1 2.36%
COc1cc(O)c(C(CC(=O)N2CCN(c3ccccc3)CC2)c2ccc(N(C)C)cc2)c(OC)c1 (stereo not given) 0.72%
Cc1ccc(S(=O)(=O)Nc2nc(C)c(C(=O)NNS(=O)(=O)c3ccccc3)s2)cc1 3.2%
O=C(O)CC(NC(=O)C(c1ccccc1)c1ccccc1)c1ccc(F)cc1 (stereo not given) -1.82%
Cn1cnnc1Sc1ccc(C(=O)OCC(=O)Nc2cc(Cl)cc(Cl)c2)cc1[N+](=O)[O-] 3.75%
O=C(O)c1cc(-c2ccc(/C=C3\NC(=O)N(c4ccccc4)C3=O)o2)ccc1Cl 18.7%
O=C(N/N=C/c1cccc([N+](=O)[O-])c1)C1COc2ccccc2O1 (stereo not given) -7.31%
O=C(CSc1nnc(-c2ccccc2)n1C1CCCCC1)Nc1ccc(S(=O)(=O)Nc2ccccn2)cc1 1.56%
CN(Cc1c(F)cccc1Cl)c1ccc(S(=O)(=O)N2CCOCC2)cn1 -2.07%
O=c1[nH]c2ccc(NS(=O)(=O)c3ccc(Cl)cc3)cc2[nH]1 7.26%
Cc1ccc(-c2nc(CN3CCN(c4cnccn4)CC3)c(C)o2)o1 5.52%
Cc1onc(-c2ccccc2Cl)c1C(=O)Nc1ccc(-c2cn3cccnc3n2)cc1 3.1%
Cc1nc(N)sc1C(=O)OCC(C)C -4.36%
COc1ccccc1NC1=NC(C)(C)N=C(N)N1 0.34%
COc1ccc(/C=C/C(=O)NC(=S)Nc2ccc(S(N)(=O)=O)cc2)cc1 9.42%
C=CCn1c(O)c(N=NC(=O)OCC)c2ccccc21 12.7%
NC(=O)N/N=C/c1cc(Br)ccc1OC(=O)c1ccccc1 6.38%
CCOC(=O)c1[nH]c2ccc(OC)cc2c1NC(=O)c1cccc(OC)c1 3.82%
O=C(Nc1ccccc1Cl)c1ccc2c(c1)N(Cc1ccc(F)cc1)C(=O)CS2=O (stereo not given) 3.24%
Cc1c(N=Cc2nc3ccccc3[nH]2)c(=O)n(-c2ccccc2)n1C 17.4%
CC(C)Sc1nc2c(c(=O)n1C)SC(C)C2 (stereo not given) 11.9%
COc1ccc(-c2nn(-c3ccccc3)cc2/C=C/C(=O)N2CCN(c3ccccn3)CC2)cc1 1.49%
COc1cccc(OC)c1C(=O)Nn1c(C2CCC2)nc2ccccc2c1=O 1.68%
Cc1oc(S(=O)(=O)N(C)C)cc1C(=O)Nc1ccc(F)cc1 0.82%
Cc1ccc(C2=NN(C(=O)CCC(=O)O)C(c3cccs3)C2)cc1 (stereo not given) -2.92%
CCCOc1nc2c(c(=O)n(C)c(=O)n2C)n1C 2.15%
CCCc1nnc(NC(=O)NCCN2C(=O)C3C4C=CC(C4)C3C2=O)s1 (stereo not given) 0.7%
CSc1nc2c(c(=O)[nH]1)C(c1cccs1)C1=C(CCCC1=O)N2 (stereo not given) 9.61%
O=S(=O)(Nc1nc2ccccc2nc1Nc1ccc2c(c1)OCO2)c1ccccc1 33.5%
Cc1ccc(S(=O)(=O)Nc2ccccc2-c2ccccc2NS(=O)(=O)c2ccc(C)cc2)cc1 17.1%
CN(C)c1ccc(/C=C2\C(=N)N3C(=NC2=O)Sc2cc(S(C)(=O)=O)ccc23)cc1 12.4%
COc1cccc(OC)c1C(=O)N1CCN(c2c(Cc3ccccc3)c(C)nc3ncnn23)CC1 7.55%
CCCc1cc(=O)oc2cc(C)cc(OCc3nn[nH]n3)c12 17.7%
Nc1nonc1-c1nc2ccccc2n1CC(=O)N/N=C\c1ccc(-c2ccc(Cl)cc2)o1 -0.3%
Cc1ccc(C(C(=O)NC(C)(C)C)N(Cc2cccs2)C(=O)c2ccc3c(c2)OCCO3)cc1 (stereo not given) 9.95%
NS(=O)(=O)c1ccc(N/C=C\C(=O)c2ccncc2)cc1 13%
O=C(NCc1cccs1)C1CCCN(S(=O)(=O)c2cccc3cccnc23)C1 (stereo not given) 21.9%
CCCc1nc2ccccc2c(=O)n1/N=C/c1ccc(O)cc1 -1.67%
CCCS(=O)(=O)NCc1ccc2c(c1)cc(C)n2C 7.58%
Cc1cc(Oc2cc(N)cc([N+](=O)[O-])c2)ccc1Cl 4.69%
O=C(Nc1ccc(C(F)(F)F)cc1)c1ccccc1Br -2.21%
CCCN(CCC)C(=O)CSc1nc2ccsc2c(=O)n1NC(=O)c1ccccc1 2.56%
O=C(Cc1sc(Nc2ccccc2)nc1-c1ccccc1)NCc1ccccc1 7.32%
Cc1cccc(NC(=O)CC2SC(=O)N(c3ccccc3)C2=O)c1 (stereo not given) 0.32%
CCOC(=O)C1=C(CN2CCSCC2)NC(=O)NC1c1ccc2c(c1)OCO2 (stereo not given) -5.96%
CC1CCCC(C)N1NC(=S)Nc1ccc(OC(F)F)cc1 (stereo not given) 3.89%
COc1ccc(-n2c(NC(=O)c3ccc(Br)o3)c(C#N)c3nc4ccccc4nc32)cc1 1.59%

inhibition, active:
C=CCn1c(Cn2nnc3ccccc32)nnc1SCC(=O)N/N=C/c1cc(Br)cc(OC)c1O 46.2%
CC(C(=O)Nc1ccc(S(=O)(=O)N2CCCC2)cc1)N1CCN(C(=O)c2ccco2)CC1 (stereo not given) 35.6%
